Experimental data reported in the supplement of paper PMC11732987, “Enantioselective OTUD7B fragment discovery through chemoproteomics screening and high-throughput optimisation” (Communications Chemistry, 2025).
Unmarked numbers belong to inactive results.

What was measured:
Assay in all cases: log2 ratio of Biotin-Ahx-Ub-VS probe labelling (fragment/DMSO); higher = less target engagement (more negative = stronger competition), active = hit call of the paper (q ≤ 0.05, log2 ratio ≤ -1)
Settings in all cases: compound concentration: 200 uM; treatment time: 3 h
[1] = target: T1, OTUD6B (UniProt Q8N6M0)
T1 sequence (whole entry): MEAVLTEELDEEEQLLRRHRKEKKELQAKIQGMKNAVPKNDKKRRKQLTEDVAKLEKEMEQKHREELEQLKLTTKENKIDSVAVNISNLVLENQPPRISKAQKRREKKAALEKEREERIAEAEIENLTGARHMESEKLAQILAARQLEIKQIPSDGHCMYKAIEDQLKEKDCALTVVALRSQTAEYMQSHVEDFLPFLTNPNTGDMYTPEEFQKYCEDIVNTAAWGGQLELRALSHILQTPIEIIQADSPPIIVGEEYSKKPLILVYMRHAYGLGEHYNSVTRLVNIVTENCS
Summary of the method: (§1)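 The table lists average log2 ratios of fragment over vehicle, from an unpaired t-test on global-median-normalised Spectronaut label-free quantities. Proteins with ≥2 unique peptides were used. Samples were HEK293T lysate (495 µg) treated in triplicate with fragment at 200 µM or vehicle for 3 h, then with Biotin-Ahx-Ub-VS (0.5 µM final) for 1 h, with labelled DUBs NeutrAvidin-enriched and run by diaPASEF LC-MS/MS.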

[2] = target: T2, OTUD7B (UniProt Q6GQQ9)
T2 sequence (whole entry): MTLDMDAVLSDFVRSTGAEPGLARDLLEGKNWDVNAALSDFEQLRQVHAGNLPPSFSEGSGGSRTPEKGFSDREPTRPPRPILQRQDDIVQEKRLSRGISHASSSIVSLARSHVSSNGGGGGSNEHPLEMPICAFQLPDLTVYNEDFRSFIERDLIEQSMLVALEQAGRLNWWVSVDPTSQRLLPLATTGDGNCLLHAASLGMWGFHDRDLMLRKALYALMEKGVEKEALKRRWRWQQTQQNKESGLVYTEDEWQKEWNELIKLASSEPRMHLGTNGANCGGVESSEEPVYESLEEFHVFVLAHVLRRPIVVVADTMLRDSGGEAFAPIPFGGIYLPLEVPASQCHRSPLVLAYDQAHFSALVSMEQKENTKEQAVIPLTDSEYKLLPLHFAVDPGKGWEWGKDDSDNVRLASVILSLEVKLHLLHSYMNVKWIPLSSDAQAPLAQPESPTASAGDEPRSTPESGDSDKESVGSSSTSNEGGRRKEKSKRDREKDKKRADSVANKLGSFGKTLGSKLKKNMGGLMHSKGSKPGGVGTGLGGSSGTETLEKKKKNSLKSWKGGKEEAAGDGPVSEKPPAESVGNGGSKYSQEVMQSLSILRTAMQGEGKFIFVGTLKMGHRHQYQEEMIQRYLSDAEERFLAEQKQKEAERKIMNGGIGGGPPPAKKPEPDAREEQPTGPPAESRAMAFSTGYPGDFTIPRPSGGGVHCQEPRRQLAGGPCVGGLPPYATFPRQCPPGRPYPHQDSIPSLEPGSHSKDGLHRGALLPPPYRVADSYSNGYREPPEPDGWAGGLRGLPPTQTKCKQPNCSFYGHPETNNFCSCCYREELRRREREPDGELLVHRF
Summary of the method: as §1

[3] = target: PRPF8 (UniProt Q6P2Q9)
Summary of the method: as §1

[4] = target: T3, PSMD7 (UniProt P51665)
T3 sequence (whole entry): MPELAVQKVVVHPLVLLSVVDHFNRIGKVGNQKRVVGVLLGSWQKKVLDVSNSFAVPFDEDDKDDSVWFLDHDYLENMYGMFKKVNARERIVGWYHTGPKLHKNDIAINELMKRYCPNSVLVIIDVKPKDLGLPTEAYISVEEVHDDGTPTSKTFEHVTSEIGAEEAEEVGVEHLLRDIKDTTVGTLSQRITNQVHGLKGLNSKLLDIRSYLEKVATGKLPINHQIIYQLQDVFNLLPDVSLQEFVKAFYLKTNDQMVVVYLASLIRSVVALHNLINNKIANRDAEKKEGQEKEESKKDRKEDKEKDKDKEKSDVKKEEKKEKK
Summary of the method: as §1

[5] = target: UCHL1 (UniProt P09936)
Chain of UCHL1 (P09936 whole entry, looked up): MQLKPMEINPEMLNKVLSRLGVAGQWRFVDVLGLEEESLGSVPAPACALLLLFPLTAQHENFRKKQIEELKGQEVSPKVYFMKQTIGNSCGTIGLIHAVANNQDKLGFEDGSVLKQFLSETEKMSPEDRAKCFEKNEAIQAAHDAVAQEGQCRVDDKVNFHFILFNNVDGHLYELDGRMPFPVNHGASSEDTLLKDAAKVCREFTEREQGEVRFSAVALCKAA
Summary of the method: as §1

[6] = target: T4, UCHL3 (UniProt P15374)
T4 sequence (whole entry): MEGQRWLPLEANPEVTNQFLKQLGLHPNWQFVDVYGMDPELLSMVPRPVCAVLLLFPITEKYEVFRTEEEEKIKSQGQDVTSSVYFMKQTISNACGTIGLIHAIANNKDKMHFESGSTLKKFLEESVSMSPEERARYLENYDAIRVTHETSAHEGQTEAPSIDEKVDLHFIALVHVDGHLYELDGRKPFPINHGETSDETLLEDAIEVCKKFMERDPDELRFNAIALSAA
Summary of the method: as §1

[7] = target: T5, UCHL5 (UniProt Q9Y5K5)
T5 sequence (whole entry): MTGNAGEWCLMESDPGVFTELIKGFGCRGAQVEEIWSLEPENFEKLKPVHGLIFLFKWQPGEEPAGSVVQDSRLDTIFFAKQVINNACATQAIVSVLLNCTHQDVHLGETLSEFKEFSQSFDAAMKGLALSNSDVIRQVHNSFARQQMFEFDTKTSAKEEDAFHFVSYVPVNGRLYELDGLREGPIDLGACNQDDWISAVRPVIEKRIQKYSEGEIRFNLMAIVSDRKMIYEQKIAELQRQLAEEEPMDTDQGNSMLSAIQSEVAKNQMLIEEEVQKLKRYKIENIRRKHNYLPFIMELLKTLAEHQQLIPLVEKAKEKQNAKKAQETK
Summary of the method: as §1

[8] = target: USP10 (UniProt Q14694)
Chain of USP10 (Q14694 whole entry): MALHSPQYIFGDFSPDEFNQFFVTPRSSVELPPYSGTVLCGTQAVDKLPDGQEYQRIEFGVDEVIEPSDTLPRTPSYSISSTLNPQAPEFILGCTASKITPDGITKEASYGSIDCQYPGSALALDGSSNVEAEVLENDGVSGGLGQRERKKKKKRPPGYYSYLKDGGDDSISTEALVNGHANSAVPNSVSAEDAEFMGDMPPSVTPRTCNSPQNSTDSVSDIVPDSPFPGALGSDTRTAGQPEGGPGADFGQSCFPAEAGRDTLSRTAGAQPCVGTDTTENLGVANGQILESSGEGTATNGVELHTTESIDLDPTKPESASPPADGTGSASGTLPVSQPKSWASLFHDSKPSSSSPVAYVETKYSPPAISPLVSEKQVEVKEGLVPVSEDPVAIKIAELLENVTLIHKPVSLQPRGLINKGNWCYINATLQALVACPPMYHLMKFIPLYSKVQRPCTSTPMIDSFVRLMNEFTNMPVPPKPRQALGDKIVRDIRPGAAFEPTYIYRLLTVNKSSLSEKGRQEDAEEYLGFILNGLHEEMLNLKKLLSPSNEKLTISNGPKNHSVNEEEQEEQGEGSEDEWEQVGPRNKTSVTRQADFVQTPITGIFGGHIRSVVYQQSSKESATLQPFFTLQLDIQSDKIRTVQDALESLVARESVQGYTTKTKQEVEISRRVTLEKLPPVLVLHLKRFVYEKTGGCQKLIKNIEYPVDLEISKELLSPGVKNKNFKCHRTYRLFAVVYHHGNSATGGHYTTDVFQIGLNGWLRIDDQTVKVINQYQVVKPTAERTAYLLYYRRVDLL
Summary of the method: as §1

[9] = target: T6, USP15 (UniProt Q9Y4E8)
T6 sequence (whole entry): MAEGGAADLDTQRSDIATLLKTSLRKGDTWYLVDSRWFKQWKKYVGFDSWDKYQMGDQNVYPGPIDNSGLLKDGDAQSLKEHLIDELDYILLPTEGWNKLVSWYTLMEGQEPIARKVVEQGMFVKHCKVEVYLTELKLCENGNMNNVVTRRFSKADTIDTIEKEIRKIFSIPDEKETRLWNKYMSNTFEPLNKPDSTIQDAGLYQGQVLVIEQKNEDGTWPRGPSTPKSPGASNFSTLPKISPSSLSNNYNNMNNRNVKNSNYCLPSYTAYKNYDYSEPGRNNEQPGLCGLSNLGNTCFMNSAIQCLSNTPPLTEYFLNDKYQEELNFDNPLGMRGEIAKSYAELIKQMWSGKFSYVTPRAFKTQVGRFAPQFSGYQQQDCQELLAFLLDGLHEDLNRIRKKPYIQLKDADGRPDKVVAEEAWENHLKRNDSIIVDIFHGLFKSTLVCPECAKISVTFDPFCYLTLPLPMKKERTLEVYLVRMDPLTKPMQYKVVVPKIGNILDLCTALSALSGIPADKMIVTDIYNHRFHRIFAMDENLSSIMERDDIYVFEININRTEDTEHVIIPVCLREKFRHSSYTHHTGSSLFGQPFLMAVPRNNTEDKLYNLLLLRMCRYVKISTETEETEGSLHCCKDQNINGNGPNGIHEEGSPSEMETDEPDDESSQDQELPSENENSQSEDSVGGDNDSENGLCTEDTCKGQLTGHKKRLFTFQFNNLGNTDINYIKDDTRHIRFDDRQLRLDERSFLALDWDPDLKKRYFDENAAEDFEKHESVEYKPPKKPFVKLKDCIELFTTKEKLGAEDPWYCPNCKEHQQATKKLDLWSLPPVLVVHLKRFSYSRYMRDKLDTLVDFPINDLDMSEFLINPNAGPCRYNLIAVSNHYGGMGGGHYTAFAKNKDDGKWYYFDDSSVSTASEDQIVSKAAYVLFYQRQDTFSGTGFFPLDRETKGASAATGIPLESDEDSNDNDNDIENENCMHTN
Summary of the method: as §1

[10] = target: USP16 (UniProt Q9Y5T5)
Chain of USP16 (Q9Y5T5 whole entry, looked up): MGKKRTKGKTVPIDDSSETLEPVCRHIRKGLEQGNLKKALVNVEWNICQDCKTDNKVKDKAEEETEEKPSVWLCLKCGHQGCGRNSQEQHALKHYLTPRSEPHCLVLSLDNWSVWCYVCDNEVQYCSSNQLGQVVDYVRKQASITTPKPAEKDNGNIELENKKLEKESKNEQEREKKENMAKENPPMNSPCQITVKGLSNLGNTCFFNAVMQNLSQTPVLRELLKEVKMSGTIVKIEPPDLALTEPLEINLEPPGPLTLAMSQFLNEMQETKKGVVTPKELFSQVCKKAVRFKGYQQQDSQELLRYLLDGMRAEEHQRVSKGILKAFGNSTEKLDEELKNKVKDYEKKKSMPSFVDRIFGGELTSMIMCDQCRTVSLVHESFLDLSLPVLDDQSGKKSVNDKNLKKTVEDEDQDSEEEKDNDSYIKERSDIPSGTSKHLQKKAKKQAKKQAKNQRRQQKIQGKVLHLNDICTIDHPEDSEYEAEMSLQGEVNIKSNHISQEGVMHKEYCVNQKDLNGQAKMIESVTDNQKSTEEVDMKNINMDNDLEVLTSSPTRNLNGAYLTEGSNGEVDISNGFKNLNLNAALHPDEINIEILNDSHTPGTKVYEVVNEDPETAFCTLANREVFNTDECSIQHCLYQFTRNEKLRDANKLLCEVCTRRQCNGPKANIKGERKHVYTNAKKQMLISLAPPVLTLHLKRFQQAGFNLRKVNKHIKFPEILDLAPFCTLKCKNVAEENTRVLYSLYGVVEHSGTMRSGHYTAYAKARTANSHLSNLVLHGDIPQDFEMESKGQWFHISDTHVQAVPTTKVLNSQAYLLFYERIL
Summary of the method: as §1

O=C(CCl)NC1CCOc2ccccc21 (stereo not given)
log2 ratio of Biotin-Ahx-Ub-VS probe labelling [1]: -0.54 | log2 ratio of Biotin-Ahx-Ub-VS probe labelling [2]: -2.14 (active) | log2 ratio of Biotin-Ahx-Ub-VS probe labelling [3]: -0.152 | log2 ratio of Biotin-Ahx-Ub-VS probe labelling [4]: -0.0224 | log2 ratio of Biotin-Ahx-Ub-VS probe labelling [5]: -1.84 (active) | log2 ratio of Biotin-Ahx-Ub-VS probe labelling [6]: -0.57 | log2 ratio of Biotin-Ahx-Ub-VS probe labelling [7]: -1.08 (active) | log2 ratio of Biotin-Ahx-Ub-VS probe labelling [8]: -0.255 | log2 ratio of Biotin-Ahx-Ub-VS probe labelling [9]: -0.851 | log2 ratio of Biotin-Ahx-Ub-VS probe labelling [10]: -0.325
